The campaign covered roughly 5,500 compounds. About 2,000 (36%) were called active. Another 18% or so got no clear call; they are omitted. Rule as the data show it: active = normalized growth mostly below about 0.91 (no sharp cut-off); inconclusive = no clear call, values can overlap the other calls; inactive = mostly above about 0.92. This is one part of the list.
Assay: chemical genetic growth profiling, strain panel (AID 1159580);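 also: tested at 20 µM; growth read once vehicle control cultures reached saturation at 30 °C; 1 = growth at the plate median or of vehicle wells; lower values mean less growth of the strain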
Settings: S. cerevisiae deletion strains, growth OD
[1] = locus YDL101C, strain DUN1, stronger effect = lower value
[2] = locus YHR030C, strain SLT2, stronger effect = lower value
[3] = locus YJL187C, strain SWE1, stronger effect = lower value
[4] = locus YNL153C, strain GIM3, stronger effect = lower value
[5] = locus YNL322C, strain KRE1, stronger effect = lower value
[6] = locus YHR079C, strain IRE1, stronger effect = lower value
[7] = locus YJL095W, strain BCK1, stronger effect = lower value
[8] = locus YJR066W, strain TOR1, stronger effect = lower value
[9] = locus YLR113W, strain HOG1, stronger effect = lower value
[10] = locus YNL183C, strain NPR1, stronger effect = lower value
[11] = locus YOR231W, strain MKK1, stronger effect = lower value
[12] = locus YPL256C, strain CLN2, stronger effect = lower value

Measured: normalized growth

O=C(Nc1ccccc1C(=O)NC1CCCCNC1=O)c1cccs1 (configuration not stated)
inactive: locus YAL013W, strain DEP1, stronger effect = lower value 1 | locus YBR229C, strain ROT2, stronger effect = lower value 1.01 | [1] 1 | locus YDL134C, strain PPH21, stronger effect = lower value 1.01 | locus YDR150W, strain NUM1, stronger effect = lower value 0.996 | locus YEL061C, strain CIN8, stronger effect = lower value 1.01 | locus YGR078C, strain PAC10, stronger effect = lower value 1 | [2] 1.02 | locus YHR087W, strain rtc3, stronger effect = lower value 1.02 | [3] 1.01 | locus YJR043C, strain POL32, stronger effect = lower value 0.972 | locus YJR075W, strain HOC1, stronger effect = lower value 1.02 | locus YLR039C, strain RIC1, stronger effect = lower value 1.06 | locus YLR058C, strain SHM2 (second series), stronger effect = lower value 1 | locus YLR085C, strain ARP6, stronger effect = lower value 1.01 | locus YLR262C, strain YPT6, stronger effect = lower value 1.03 | locus YML094W, strain GIM5, stronger effect = lower value 1.02 | locus YMR219W, strain ESC1, stronger effect = lower value 1.01 | locus YMR263W, strain SAP30, stronger effect = lower value 1.01 | [4] 1 | locus YNL298W, strain CLA4 (second series), stronger effect = lower value 1.03 | [5] 1 | locus YNR030W, strain Alg12, stronger effect = lower value 1.02 | locus YPL055C, strain LGE1, stronger effect = lower value 0.998 | locus YPL241C, strain CIN2, stronger effect = lower value 1.03 | locus YPR135W, strain CTF4, stronger effect = lower value 1.01

O=C(O)[C@@H]1C[C@H](C(=O)O)N1
inactive: locus YAL040C, strain CLN3, stronger effect = lower value 0.943 | locus YCL061C, strain MRC1 (second series), stronger effect = lower value 0.984 | locus YDR363W, strain ESC2, stronger effect = lower value 1.06 | locus YER002W, strain NOP16, stronger effect = lower value 0.988 | [4] 0.986 | locus YNL175C, strain NOP13, stronger effect = lower value 0.99 | locus YNL197C, strain WHI3, stronger effect = lower value 0.967 | locus YNL224C, strain SQS1, stronger effect = lower value 0.965 | [5] 0.987 | locus YOR083W, strain WHI5 (second series), stronger effect = lower value 0.973

O=C(NCc1ccco1)c1ccc(Oc2cc(Cl)cc(Cl)c2)o1
inactive: locus YAR019C, strain CDC15, stronger effect = lower value 0.961 | locus YBL105C, strain PKC1, stronger effect = lower value 0.96 | locus YBR135W, strain CKS1, stronger effect = lower value 0.964 | locus YBR136W, strain MEC1, stronger effect = lower value 0.964 | locus YBR160W, strain CDC28, stronger effect = lower value 0.967 | locus YDL017W, strain CDC7, stronger effect = lower value 0.969 | locus YDL028C, strain MPS1, stronger effect = lower value 0.967 | [1] 0.964 | locus YDL108W, strain KIN28, stronger effect = lower value 0.96 | locus YDL132W, strain cdc53, stronger effect = lower value 0.957 | locus YDL214C, strain PRR2, stronger effect = lower value 0.936 | locus YDR052C, strain DBF4, stronger effect = lower value 0.968 | locus YDR054C, strain cdc34, stronger effect = lower value 0.957 | locus YDR226W, strain ADK1, stronger effect = lower value 0.959 | locus YDR477W, strain SNF1, stronger effect = lower value 0.952 | locus YER123W, strain YCK3, stronger effect = lower value 0.932 | locus YER133W, strain GLC7, stronger effect = lower value 0.932 | locus YFL009W, strain cdc4, stronger effect = lower value 0.957 | locus YFL029C, strain CAK1, stronger effect = lower value 0.951 | locus YFR003C, strain YPI1, stronger effect = lower value 0.962 | locus YFR019W, strain FAB1, stronger effect = lower value 0.96 | locus YFR028C, strain CDC14, stronger effect = lower value 0.957 | locus YGR040W, strain KSS1, stronger effect = lower value 0.948 | locus YGR052W, strain FMP48, stronger effect = lower value 0.95 | locus YGR092W, strain DBF2, stronger effect = lower value 0.957 | [2] 1.05 | [6] 1 | locus YHR082C, strain KSP1, stronger effect = lower value 0.994 | locus YHR205W, strain SCH9, stronger effect = lower value 0.952 | locus YIL147C, strain SLN1, stronger effect = lower value 0.964 | [7] 0.931 | locus YJL128C, strain PBS2, stronger effect = lower value 0.914 | locus YJL157C, strain FAR1, stronger effect = lower value 0.941 | locus YJR016C, strain ILV3, stronger effect = lower value 0.955 | locus YJR066W, strain TOR1 (second series), stronger effect = lower value 0.974 | [8] 1.03 | locus YKL048C, strain ELM1, stronger effect = lower value 0.939 | locus YKL067W, strain YNK1, stronger effect = lower value 0.945 | locus YKL101W, strain HSL1, stronger effect = lower value 0.917 | locus YKL193C, strain SDS22, stronger effect = lower value 0.958 | locus YKL203C, strain TOR2, stronger effect = lower value 1.01 | locus YLR133W, strain CKI1, stronger effect = lower value 0.931 | locus YLR403W, strain SFP1, stronger effect = lower value 0.968 | locus YML070W, strain DAK1, stronger effect = lower value 0.94 | locus YMR001C, strain CDC5, stronger effect = lower value 0.956 | locus YMR205C, strain PFK2 (second series), stronger effect = lower value 0.942 | locus YMR277W, strain FCP1, stronger effect = lower value 0.958 | locus YNL006W, strain LST8, stronger effect = lower value 0.971 | locus YNL020C, strain ARK1, stronger effect = lower value 0.939 | locus YNL161W, strain CBK1, stronger effect = lower value 0.967 | [10] 0.963 | locus YNL207W, strain RIO2, stronger effect = lower value 0.947 | locus YNL222W, strain SSU72, stronger effect = lower value 0.964 | locus YNL307C, strain MCK1 (second series), stronger effect = lower value 0.93 | locus YOL078W, strain AVO1, stronger effect = lower value 0.953 | locus YOL136C, strain PFK27, stronger effect = lower value 0.907 | locus YOR061W, strain CKA2, stronger effect = lower value 0.942 | locus YOR119C, strain RIO1, stronger effect = lower value 1.01 | [11] 0.883 | locus YOR329C, strain SCD5, stronger effect = lower value 0.965 | locus YPL031C, strain PHO85, stronger effect = lower value 0.942 | locus YPL153C, strain RAD53, stronger effect = lower value 0.969 | locus YPL204W, strain HRR25, stronger effect = lower value 0.941 | locus YPL209C, strain IPL1, stronger effect = lower value 0.961 | [12] 0.906 | locus YPR025C, strain CCL1, stronger effect = lower value 0.961 | locus YPR106W, strain ISR1, stronger effect = lower value 0.958 | locus YPR111W, strain DBF20, stronger effect = lower value 0.949 | strain NNK1, stronger effect = lower value 0.942 | strain TSCII, stronger effect = lower value 0.955
active: [9] 0.761

O=C(/C=C/c1ccccc1)O[C@H]1C[C@@H](O)[C@]2(O)C=CO[C@@H](O[C@@H]3O[C@H](CO)[C@@H](O)[C@H](O)[C@H]3O)[C@H]12
inactive: locus YAL021C, strain ccr4, stronger effect = lower value 0.996 | locus YAL026C, strain drs2, stronger effect = lower value 1.03 | locus YAL030W, strain snc1, stronger effect = lower value 1.03 | locus YBL061C, strain skt5, stronger effect = lower value 1.02 | locus YBR009C, strain hhf1, stronger effect = lower value 1.05 | locus YBR023C, strain chs3, stronger effect = lower value 1.02 | locus YBR171W, strain sec66, stronger effect = lower value 1.03 | locus YBR231C, strain swc5, stronger effect = lower value 1.03 | locus YBR279W, strain paf1, stronger effect = lower value 1.02 | locus YCL011C, strain gbp2, stronger effect = lower value 1.02 | locus YCL016C, strain dcc1, stronger effect = lower value 1.03 | locus YCL061C, strain MRC1, stronger effect = lower value 1.02 | locus YCL069W, strain vba3, stronger effect = lower value 1.03 | locus YCR088W, strain abp1, stronger effect = lower value 1.02 | locus YDL005C, strain med2, stronger effect = lower value 1.02 | locus YDL040C, strain nat1, stronger effect = lower value 1.03 | locus YDR001C, strain nth1, stronger effect = lower value 1.02 | locus YDR069C, strain doa4, stronger effect = lower value 1.03 | locus YDR137W, strain rgp1, stronger effect = lower value 1.03 | locus YDR159W, strain sac3, stronger effect = lower value 1.05 | locus YDR195W, strain ref2 1.01 | locus YDR297W, strain sur2, stronger effect = lower value 1.02 | locus YDR334W, strain swr1, stronger effect = lower value 1.03 | locus YDR335W, strain msn5, stronger effect = lower value 1.02 | locus YDR392W, strain spt3, stronger effect = lower value 0.927 | locus YEL003W, strain gim4, stronger effect = lower value 1.03 | locus YEL037C, strain rad23, stronger effect = lower value 1.02 | locus YEL061C, strain CIN8 (second series), stronger effect = lower value 1.01 | locus YER015W, strain faa2, stronger effect = lower value 1.02 | locus YER016W, strain bim1, stronger effect = lower value 1.03 | locus YER111C, strain swi4, stronger effect = lower value 1.03 | locus YER155C, strain BEM2 (second series), stronger effect = lower value 1.04 | locus YFR010W, strain ubp6, stronger effect = lower value 1.03 | locus YGL167C, strain pmr1, stronger effect = lower value 1.02 | locus YGL173C, strain kem1, stronger effect = lower value 1.03 | locus YGL227W, strain vid30, stronger effect = lower value 1.03 | locus YGL240W, strain doc1, stronger effect = lower value 1.04 | locus YGL253W, strain hxk2, stronger effect = lower value 1.03 | locus YHR013C, strain ard1, stronger effect = lower value 0.995 | locus YHR027C, strain rpn1, stronger effect = lower value 1.03 | [2] 0.902 | [6] 0.939 | locus YHR142W, strain chs7, stronger effect = lower value 0.998 | locus YJL092W, strain hpr5, stronger effect = lower value 1.02 | locus YJL095W, strain BCK1 (second series), stronger effect = lower value 1.03 | [7] 0.928 | locus YJL115W, strain asf1, stronger effect = lower value 1.03 | locus YJL129C, strain trk1, stronger effect = lower value 1.01 | locus YJL154C, strain vps35, stronger effect = lower value 1.02 | locus YJL164C, strain tpk1, stronger effect = lower value 1.01 | locus YJL166W, strain qcr8, stronger effect = lower value 1.03 | [3] 1.02 | [8] 0.92 | locus YKL160W, strain elf1, stronger effect = lower value 0.989 | locus YKR026C, strain gcn3, stronger effect = lower value 1.03 | locus YKR091W, strain srl3, stronger effect = lower value 1.02 | locus YLL001W, strain dnm1, stronger effect = lower value 1.02 | locus YLL026W, stronger effect = lower value 1.02 | locus YLL041C, strain sdh2, stronger effect = lower value 1.02 | locus YLR027C, strain aat2, stronger effect = lower value 1.02 | [9] 0.878 | locus YLR221C, strain rsa3, stronger effect = lower value 1 | locus YLR258W, strain gsy2, stronger effect = lower value 1.05 | locus YLR262C, strain YPT6 (second series), stronger effect = lower value 1.04 | locus YLR320W, strain mms22, stronger effect = lower value 1.02 | locus YLR342W, strain FKS1, stronger effect = lower value 1.02 | locus YLR357W, strain rsc2, stronger effect = lower value 1.02 | locus YLR370C, strain arc18, stronger effect = lower value 1.02 | locus YLR384C, strain iki3, stronger effect = lower value 1.03 | locus YML120C, strain ndi1, stronger effect = lower value 0.999 | locus YMR058W, strain fet3, stronger effect = lower value 1.02 | locus YMR125W, strain sto1, stronger effect = lower value 1.03 | locus YMR129W, stronger effect = lower value 1.02 | locus YMR205C, strain PFK2, stronger effect = lower value 1.06 | locus YMR231W, strain pep5, stronger effect = lower value 1.03 | locus YNL071W, strain lat1, stronger effect = lower value 1.02 | [10] 0.951 | locus YNL209W, strain ssb2, stronger effect = lower value 1.02 | locus YNL248C, strain rpa49, stronger effect = lower value 0.992 | locus YNL322C, strain KRE1 (second series), stronger effect = lower value 1.03 | locus YNR049C, strain mso1, stronger effect = lower value 1.03 | locus YOR001W, strain rrp6, stronger effect = lower value 1 | locus YOR070C, strain gyp1, stronger effect = lower value 1.03 | locus YOR080W, strain dia2, stronger effect = lower value 1.03 | locus YOR083W, strain WHI5, stronger effect = lower value 0.986 | locus YOR106W, strain vam3, stronger effect = lower value 1.01 | [11] 0.938 | locus YOR265W, strain rbl2, stronger effect = lower value 1.02 | locus YOR270C, strain vph1, stronger effect = lower value 1.03 | locus YOR290C, strain snf2, stronger effect = lower value 0.969 | locus YPL051W, strain arl3, stronger effect = lower value 1.01 | locus YPL078C, strain atp4, stronger effect = lower value 0.996 | locus YPL106C, strain sse1, stronger effect = lower value 1.04 | locus YPL240C, strain hsp82, stronger effect = lower value 1.02 | [12] 0.943

Source: PubChem BioAssay AID1159580 (chemical genetic matrix, 2015)
